ALDH1A1 block = ALDH1A1 (human) enzyme inhibition | P00352 | Purified ALDH1A1, NADH fluorescence, propionaldehyde substrate | Potency, µM (series often up to 75.3 µM), without a hit: top-dose activity, negative = inhibition, actives largely listed as inhibitors | 220,000 compounds, 7.3% hits | AID 1030; active = well fitted inhibition curve with a large enough effect, not every such curve was filed as active; inconclusive = small, poorly fitted or top-dose-only effect, or another doubt; inactive = no such curve, though single readings can be large or run the other way;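 note: plate controls were no enzyme wells and a reference inhibitor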
Target sequence (P00352 whole entry, looked up): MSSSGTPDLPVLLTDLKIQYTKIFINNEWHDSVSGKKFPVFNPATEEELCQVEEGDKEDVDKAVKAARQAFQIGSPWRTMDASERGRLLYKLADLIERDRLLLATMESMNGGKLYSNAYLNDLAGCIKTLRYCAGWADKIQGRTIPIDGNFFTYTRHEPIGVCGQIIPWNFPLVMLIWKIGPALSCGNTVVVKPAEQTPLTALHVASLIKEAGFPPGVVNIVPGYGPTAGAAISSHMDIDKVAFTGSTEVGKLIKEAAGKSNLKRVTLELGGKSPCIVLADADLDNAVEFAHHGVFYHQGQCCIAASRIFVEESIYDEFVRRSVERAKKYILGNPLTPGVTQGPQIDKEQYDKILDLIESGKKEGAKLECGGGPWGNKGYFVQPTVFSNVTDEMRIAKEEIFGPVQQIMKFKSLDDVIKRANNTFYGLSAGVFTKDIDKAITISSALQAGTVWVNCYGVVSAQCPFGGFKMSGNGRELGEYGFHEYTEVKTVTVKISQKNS
HTT ATP protect = cytoprotection in Huntington HTT-Q103 PC12 cell model; PC12 HTT-Q103 induced, cytoprotection, ATP luminescence, 40 h; Potency, µM (series often up to 56.4 µM), without a hit: cytoprotection (ATP increase), most hits filed as activators; 230,000 compounds, 0.14% hits; AID 1471; note: % of control where 0% means no effect; nearly all actives have a fitted effect of over 45% in size
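Huntington model: PC12 line, ecdysone-inducible HTTQ103 exon1–GFP, tebufenozide 100 nM. Test articles in a dose series. Endpoint luminescence from cellular ATP.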
HPGD inh = blocks human HPGD enzyme activity. P15428. purified HPGD, NADH fluorescence kinetic, PGE2 substrate. Potency, µM, without a hit: at the highest dose activity change, negative = inhibition, most hits filed as inhibitors. 150,000 compounds, 4.3% hits. AID 894; active = well fitted inhibition curve with a large enough effect, not every such curve was filed as active; inconclusive = small, poorly fitted or top-dose-only effect, or another doubt; inactive = no such curve, though single readings can be large or run the other way; note: % is set by controls: 0 for no effect and ±100 for the full control effect
Target sequence (P15428 whole entry, looked up): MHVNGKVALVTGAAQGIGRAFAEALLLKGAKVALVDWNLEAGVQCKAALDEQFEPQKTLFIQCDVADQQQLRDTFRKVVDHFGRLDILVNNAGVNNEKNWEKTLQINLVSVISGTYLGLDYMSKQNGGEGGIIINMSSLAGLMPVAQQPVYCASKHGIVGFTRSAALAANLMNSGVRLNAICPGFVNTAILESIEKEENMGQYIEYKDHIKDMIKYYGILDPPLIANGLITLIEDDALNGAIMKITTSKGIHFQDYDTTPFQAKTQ
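NADH formation kinetics: reaction with 30 uM PGE2 and 1 mM NAD+ (final), 20 nM enzyme, Tris-HCl pH 8 with Tween 20, after 15 min compound preincubation at room temperature. Fluorescence change, last versus first of five reads.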
HttQ103 aggreg = inhibitors of mutant huntingtin aggregate formation in PC12 cells; AID 1688; 220,000 compounds, 1.1% hits; Potency, µM (titrated, usually from 46.1 µM), without a hit: at the top dose activity change, negative = inhibition, hits mostly inhibitors; PC12 HttQ103-GFP aggregates, Acumen cytometry, 40 h; note: % is set by controls: 0 for no effect and ±100 for the full control effect; nearly all actives have a fitted effect of over 60% in size
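Inducible Q103 Huntingtin exon 1–GFP PC12 line, 1500 cells/well in phenol red free DMEM with 5% equine and 5% calf serum. Tebufenozide 100 nM induced expression; compounds titrated; aggregates quantified by cytometry.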
LMNA splice mod = modulators of lamin A splicing. HeLa LMNA splicing GFP/RFP minigene ratio, 48 h. Potency, µM (doses to about 46.1 µM), without a hit: at the highest dose ratio change, negative = inhibition, usual class: inhibitors. 200,000 compounds, 0.01% hits; active = well fitted inhibition curve with a large enough effect in the signal ratio, with a control signal flat, not every such curve was filed as active; inconclusive = small, poorly fitted or top-dose-only effect, or effect the other way, or a change in a side signal; the % refers to the signal ratio; note: % is set by controls: 0 for no effect and ±100 for the full control effect
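Read-out is the ratio of GFP to DsRed2 object intensity, acquired by 488 nm laser-scanning cytometry on HeLa lamin A-EGFP minigene reporter cells. Compound incubation 48 hrs at 37 °C in Opti-MEM with 2% FBS; DMSO 0.5% final.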
An asterisk follows results filed as active; ? = inconclusive; . = not tested or not shown; ! = a repeat was not active; [ ] = another dose, or the depositor's remark. Sampled rows, rich in hits. Any-hit rate of the full collection: about 8.8%. Unless noted, calls come from the whole dose curve; as a rule, active = well fitted curve in the direction sought with a large enough effect; inconclusive = small, poorly fitted or top-dose-only effect, or another doubt; inactive = no such curve, though single readings can be large; an effect the other way counts as inactive or inconclusive. Potency is the fitted concentration of half-maximal effect.

SMILES	ALDH1A1 block	HTT ATP protect	HPGD inh	HttQ103 aggreg	LMNA splice mod
O=C(NCC1CCCCC1)c1nnc(C(=O)NCC2CCCCC2)c2c1[nH]c1ccccc12	-10.9%	-18.6%	-8.7%	.	.
COc1cc2[nH]c(=S)n(Cc3cccs3)c(=O)c2cc1OC	1.12µM*	-14.2%	.	29.8%	?
O=C(NCc1cccs1)c1ccccc1F	-1.8%	-0.6%[10 µM]	20µM*	10.2%	8.0%
CO[C@H]1COC(=O)[C@@H](Cc2ccccc2)NC(=O)[C@@H](C)COC(=O)C/C=C\[C@@H]1C	-0.4%[13.5 µM]	?	.	.	.
CC(=O)NC(=S)Nc1ccc([N+](=O)[O-])cc1C	-15.1%	11.2µM*	.	?	3.7%[46 µM]
COc1ncnc2c1oc1nc(CC(C)C)c3c(c12)CC(C)(C)OC3	1µM*	-22.8%	-9.4%	-7.6%	-8.3%
COc1ccc(C(CNC(=O)COc2ccc(Cl)c(C)c2)N2CCOCC2)cc1 (stereo unspecified)	.	.	.	.	10.7%[46 µM]
Cc1cc(C)c(C#N)c(SCC(=O)N2CCCCC2)n1	12.6µM*	7.5%[10 µM]	-27.5%	17.3%	1.9%
CCCc1cc(=O)[nH]c(SCc2csc(-c3ccccc3)n2)n1	-7.4%	31.0%[10 µM]	-27.9%	?	?
O=C(CSc1nc2ccccc2[nH]1)NC1CCCc2ccccc21 (stereo unspecified)	-3.1%	-0.6%[10 µM]	-7.7%	1.7%	-8.5%
Cc1cc(=O)[nH]c(SCC(=O)Nc2nnc(CC(C)C)s2)n1	-3.9%	?	31.6µM*	-25.2%	-12.3%
C[n+]1cc2c3c(ccc2c2ccc4cc5c(cc4c21)OCO5)OCO3	7.4%[20.9 µM]	-97.9%	?	6.31µM*	?
OCCN1CCN(CCCN2c3ccccc3C=Cc3ccccc32)CC1	-3.3%	-105.9%	-13.5%	-21.9%	?
CCOC(=O)c1ccc(NC(=O)c2ccccc2C)cc1	?	.	-11.7%	-22.5%	0.7%
COc1ccc(C(=O)N2CCc3ccccc32)cc1	4.2%	17.6%[10 µM]	-16.9%	7.1%	-8.1%
NS(=O)(=O)c1ccc(NC(=O)COC(=O)c2cc([N+](=O)[O-])ccc2Cl)cc1	-2.4%	12.0%[10 µM]	.	-9.1%[9.22 µM]	.
COc1ccc(Cc2nnc(N)s2)cc1OC	28.2µM*	2.0%[1.9 µM]	31.6µM*	11.1%	-7.3%
CCc1c(C)nc2ncnn2c1N1CCCC(C(=O)NCc2ccc3c(c2)OCO3)C1 (stereo unspecified)	-6.2%	12.3%[10 µM]	-17.2%	-9.1%	?
CCCNS(=O)(=O)c1ccc(CCC(=O)Nc2ccc3c(c2)OCCO3)cc1	10µM*	.	-13.3%	16.1%	?
COc1ccc(/C=N/Nc2ncc(Br)cn2)c(OC)c1	-0.4%	3.55µM*	.	?	.
Cc1ccc(NC(=O)COc2ccccc2C(=O)Nc2ccccc2)cc1Cl	?	8.8%[10 µM]	-17.6%	?	-12.6%
COc1ccc(OC)c(C2C(C(=O)Nc3ccc(F)cc3)=C(C)Nc3nc(CCCO)nn32)c1 (stereo unspecified)	-6.5%	-22.5%[10 µM]	-0.9%	5.1%	-11.8%
CC1=C2[C@@H]([C@H](C)CC[C@H]2/C=C(\C)C(=O)O)[C@H](O)C1	?	-0.3%	-9.8%	.	.
O=C(COC(=O)/C(=C/c1cccs1)c1cccs1)NC(c1ccccc1)c1ccccc1	-9.6%	.	-23.3%	11.0%	?
CCn1c(SCC(=O)Nc2ccc(C)cc2)nc2nc3c(cc2c1=O)COC(C)(C)C3	?	15.4%[10 µM]	.	11.3%[9.22 µM]	.
SMILES	ALDH1A1 block	HTT ATP protect	HPGD inh	HttQ103 aggreg	LMNA splice mod
CCNC(=O)c1ccc(CSc2nc3cccnc3n2Cc2ccc(OC)cc2)cc1	.	.	.	.	-32.8%[46 µM]
CN(C(=O)COc1cc(=O)n(C)c2ccccc12)c1ccc(Cl)cc1	?	-15.8%	-9.0%	14.3%	-7.3%
O=C(CN1C(=O)C(=O)c2ccccc21)OCN1C(=O)c2ccccc2C1=O	3.9%	3.6%[10 µM]	.	-31.1%[9.22 µM]	6.0%[46 µM]
O=C(COc1ccc(S(=O)(=O)N2CCCC2)cc1Cl)N1CCN(c2ccccc2)CC1	17.8µM*	-8.9%[0.074 µM]	-13.3%	-13.7%	?
CC(C)Oc1ccc(C(=O)NC2=NCCS2)cc1	20µM*	-221.1%	.	-10.7%	?
CCOC(=O)C1=C(C)NC(=O)NC1c1ccc2c(c1)OCO2 (stereo unspecified)	-32.4%	-3.8%[1.9 µM]	-18.4%	22.2%	-1.8%
Cc1csc(NC(=O)c2cc3c(s2)CCCCC3)n1	?	-126.3%	25.1µM*	?	?
O=C(NCC12CC3CC(CC(C3)C1)C2)c1nn2cccnc2c1Cl	15.8µM*	-15.6%	17.8µM*	13.0%	6.3%
Cc1c(Cl)cccc1NC(=S)NNc1ncc(C(F)(F)F)cc1Cl	14.1µM*	-63.9%	-11.3%	12.6µM*	1.4%
CCC(=O)N1C2=C(c3ccccc3[C@@H]1CC(=O)Nc1ccc3ccccc3c1)[C@@H]1C(=O)N(c3ccccc3)C(=O)[C@@H]1[C@H](C)C2	-6.3%[13.5 µM]	-71.8%[10 µM]	-26.9%	.	?
COc1ccc(CCN2C(=O)CC(C(N)=O)SC2=Nc2ccccc2)cc1OC (stereo unspecified)	14.1µM*	2.1%[10 µM]	-9.0%	15.1%	11.1%
CCN1C(=O)CC(C(=O)Nc2ccc(F)cc2)SC1=Nc1cccc(OC)c1 (stereo unspecified)	10µM*	-34.8%	-3.3%	-30.2%	-29.6%
CN(C)/C=C/C(=O)c1ccc(F)cc1F	.	19.2%[10 µM]	.	-8.4%[9.22 µM]	.
CC(C)(C)c1ccc(CN2N=Nc3ccccc3S2(=O)=O)cc1	22.4µM*	-47.0%	?	-10.4%[9.22 µM]	?
CN(CCO)c1ncnc2c1sc1nc(N3CCOCC3)c3c(c12)CCC3	?	-12.3%[10 µM]	.	3.0%[9.22 µM]	.
CC(=O)NN1C(=O)/C(=C/c2ccc(Br)o2)SC1=S	25.1µM*	6.7%	?	-7.6%[9.22 µM]	-14.5%
Cc1cc(C)cc(NC(=S)NCCN(C2CCCCC2)C2CCCC2)c1	-7.0%	-36.4%	.	-14.0%	1.9%[46 µM]
CC(=O)N1CCC2(CC1)CCN(c1ncccn1)CC2	-9.4%	12.3%	-23.7%	.	.
Cc1ccc(-c2nn(-c3ccccc3)cc2/C=C(\C#N)c2cccc(C#N)c2)o1	22.4µM*	3.1%[0.074 µM]	-8.7%	1.3%	16.1%
O=C(NC(NC(=S)Nc1cc(Cl)ccc1Cl)C(Cl)(Cl)Cl)c1ccco1 (stereo unspecified)	8.91µM*	-53.5%	-22.0%	?	?
CC(=O)O[C@H]1CC[C@]2(C)[C@H]3CC=C4[C@@H]5[C@@H](C)[C@H](C)CC[C@]5(C(=O)O)CC[C@@]4(C)[C@]3(C)CC[C@H]2C1(C)C	.	-16.9%[10 µM]	.	-26.9%[9.22 µM]	.
Cc1cccc(C)c1NC(=S)/C(=C(\[O-])c1cccs1)[n+]1ccccc1	-3.1%	6.7%[10 µM]	-17.1%	-2.9%	-17.2%
CSc1ncc(C(=O)NCc2cccc(Br)c2)c(-c2ccccc2)n1	.	.	.	.	13.6%[46 µM]
C=CCSC1=C(C#N)C2(CCCCC2)C(C#N)C(=O)N1 (stereo unspecified)	2.51µM*	-0.5%	-22.1%	-16.8%	11.6%
NS(=O)(=O)c1ccc(CCNC(=O)CSc2cccs2)cc1	?	-62.7%[10 µM]	.	?	2.4%[46 µM]
O=C(CNc1ccc2ccccc2c1)N/N=C/c1cc2ccccc2nc1Cl	22.4µM*	.	-12.7%	18.9%	?
Cc1nc(SC2CC(=O)N(c3ccccc3)C2=O)n[nH]1 (stereo unspecified)	0.355µM*	3.0%[10 µM]	.	0.0%[9.22 µM]	.

Source: PubChem
